# HSV replic up: HSV replication enhancement; HSV replication augmentation in cells, fold increase; maximum fold increase; 220,000 compounds, 0.005% hits; AID 1956; in the data active = maximum fold increase above about 1.5; inconclusive = no clear call, values can overlap the other calls; tested in PC3 cells
# ROMK primary: modulators of human ROMK potassium channel; B-score at 10 µM; Tet-inducible ROMK, thallium flux fluorescence; actives lie on both sides; 130,000 compounds, 2% hits;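 active = signal ratio slope over the read window, or its plate-corrected B-score, at least 3 SD from the plate mean, either direction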;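 also: B-score of the F/F0 ratio slope over 7 to 12 s after thallium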
# Target sequence (P48048 whole entry, looked up): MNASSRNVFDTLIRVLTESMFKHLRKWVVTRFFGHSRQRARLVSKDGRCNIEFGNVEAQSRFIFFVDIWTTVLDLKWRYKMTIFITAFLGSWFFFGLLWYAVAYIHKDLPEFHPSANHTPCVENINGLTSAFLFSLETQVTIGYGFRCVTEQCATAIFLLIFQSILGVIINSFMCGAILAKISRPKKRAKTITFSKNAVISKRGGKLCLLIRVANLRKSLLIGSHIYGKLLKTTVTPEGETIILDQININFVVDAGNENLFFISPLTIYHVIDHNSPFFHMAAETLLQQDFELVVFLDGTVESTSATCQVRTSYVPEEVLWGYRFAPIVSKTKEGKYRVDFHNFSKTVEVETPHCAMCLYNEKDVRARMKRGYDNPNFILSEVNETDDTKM
# Arbovirus anti: antivirals against arbovirus infection | arbovirus infection cell-based antiviral screen | inhibition, % at 10 µM | 200,000 compounds, 0.37% hits; in the data active = inhibition above about 30%
# Measles CPE: protection of cells from measles virus | protection (pct of control), % at 4 µM | AID 841 | Measles virus-infected cells, CPE protection, absorbance | 140,000 compounds, 1.5% hits; in the data active = protection mostly above about 24%, no sharp cut-off; inactive = mostly below about 26%
# Cl transport mod: KCC2 (human) Cl- transport modulation. AID 1456. 190,000 compounds, 2.2% hits. Q9H2X9. KCC2 cells, thallium flux FluoZin-2 fluorescence. B-score of Tl+ flux slope (higher = more flux/activation; lower = inhibition) at 10 µM;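 active = thallium flux slope and its plate-corrected score both differing from the plate sample mean at a set confidence after two filtering rounds, in either direction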;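 also: slope of fluorescence scaled to starting intensity during 10 to 20 s after thallium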
# KCC2 secondary: KCC2 (human) modulation, secondary assay; 3,700 compounds, 15% hits; shares compounds with Cl transport mod; HEK293-KCC2, thallium flux, FluoZin2 fluorescence; active compounds read high; normalised thallium flux (F/F0 slope) at 10 µM;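 active = thallium flux slope above the same plate's solvent-only control mean plus 3 SD; inconclusive = the two replicate wells disagree; inactive = no significant difference from solvent-only control wells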
# KCC2 bumet counter: thallium flux persisting under bumetanide in KCC2 cells, counter-screen secondary assay. AID 1714. 3,700 compounds, 49% hits. normalized thallium flux at 10 µM. HEK293-KCC2 + bumetanide/ouabain, thallium flux FluoZin2; active compounds read high. shares compounds with Cl transport mod;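 active = thallium entry rate above the same plate's blocked-transporter control wells by more than 3 SD; inconclusive = the two repeat wells disagree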;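 also: raw slope of fluorescence over initial fluorescence between 10 and 20 s after thallium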
# KCC2 sec2: KCC2 (human) modulation, second secondary assay. shares compounds with Cl transport mod. HEK293-KCC2, thallium flux FluoZin2 fluorescence; actives lie on both sides; F/F0 rise rate, 10–20 s post-thallium. normalized thallium flux at 10 µM. 3,700 compounds, 23% hits;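 active = thallium flux slope more than 3 SD above or below the plate's solvent-only control mean, mostly below; inconclusive = the two repeat wells disagreed; inactive = no significant shift from solvent-only controls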;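 also: raw slope with 0.1% DMSO as baseline and bumetanide as block control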
# HEK counter1: counter-screen for KCC2 modulators: effect in parental HEK293 cells. 3,700 compounds, 46% hits. shares compounds with Cl transport mod. thallium flux FluoZin2, ouabain; baseline-ratio fluorescence slope, 10–20 s after thallium. AID 1716. thallium flux rate (normalised fluorescence) at 10 µM;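 active = thallium flux rate significantly above the same plate's solvent-only control wells, beyond their mean plus 3 SD; inconclusive = the two replicate wells gave conflicting results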
# KCC2 retest ouab: KCC2 (human) modulation, ouabain retest | shares compounds with Cl transport mod | HEK293-KCC2, thallium flux FluoZin2 fluorescence; bidirectional: low = inhibitor, high = activator | raw Tl+ flux slope (below DMSO = inhibition, above = activation) at 10 µM | 3,700 compounds, 48% hits;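 active = thallium flux slope beyond 3 SD from same-plate DMSO control mean in most replicates, usually higher, sometimes lower; inconclusive = repeat tests gave conflicting results; inactive = no significant difference from controls in most replicates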;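 also: slope of initial-normalized fluorescence between seconds 10 and 20 after thallium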
# HEK counter2: parental HEK flux effect, counter-screen 2; shares compounds with Cl transport mod; HEK293 parental, thallium flux FluoZin-2 fluorescence slope; thallium flux slope at 10 µM; 3,700 compounds, 33% hits; AID 1718;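 active = thallium flux slope above the same plate's solvent-control mean plus 3 SD in both duplicate wells; inconclusive = duplicate wells that disagreed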;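 also: run without ouabain in cells lacking the KCC2 cotransporter; slope of fluorescence scaled to its starting value between 10 and 20 s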
# * = called active by the depositor; i = inactive; ? = inconclusive; . = no result given. Shown are actives, neighbours in structure and some others; about 4% of the full set was active somewhere.
SMILES,HSV replic up,ROMK primary,Arbovirus anti,Measles CPE,Cl transport mod,KCC2 secondary,KCC2 bumet counter,KCC2 sec2,HEK counter1,KCC2 retest ouab,HEK counter2
C/C(=N\NC(=O)c1ccc(Br)cc1)c1ccccc1,i,.,-8.0,9.2,5.99*,0.00889,0.0134*,0.0318,0.0149*,?,0.0118
O=C(Nc1ccc(Cl)cc1)/C(=C/c1ccc([N+](=O)[O-])cc1)c1nc2ccccc2s1,i,0.0291,-21.6,.,1.08,.,.,.,.,.,.
O=C(Nc1ccccc1Cl)N1CCN(c2ccc3nnc(-c4ccc(F)cc4)n3n2)CC1,.,.,-5.0,5.3,-3.92*,0.00921,0.00715,0.0301,0.00926*,0.0189,0.0103
Cc1cc(OCC(=O)Nc2ccncc2)ccc1[N+](=O)[O-],i,1.29,4.8,.,-1.37,.,.,.,.,.,.
CC(=O)Nc1ccc2nc(NC(=O)c3cccs3)sc2c1,i,.,.,.,4.13*,0.00518,?,0.0302,0.00754,0.0191,0.0105
O=c1[nH]c(-c2ccccc2)cs1,i,0.229,-6.6,9.0,-0.295,.,.,.,.,.,.
O=c1cc(-c2ccccc2)nc2nc(SCc3ccccc3)[nH]n12,i,0.674,-1.8,12.5,.,0.00897,0.00675,0.0292,0.0073,0.0148*,0.0099
CC(C)=C(NC(=O)c1ccccc1)C(=O)NCc1ccccc1,i,0.254,10.7,.,-0.489,.,.,.,.,.,.
CCCNC(=O)C12CCC(C)(c3nc4cc(C)c(C)cc4nc31)C2(C)C (stereo unspecified),i,-1.94,16.1,.,-0.299,.,.,.,.,.,.
CC(=O)N(C)c1ccc(N=Nc2c(C)[nH]n(C(N)=S)c2=O)cc1,i,0.0168,0.9,.,-0.0309,.,.,.,.,.,.
N#C/C(=C(/O)c1cccc(F)c1)c1nc2ccccc2s1,i,.,.,.,-2.95*,0.0089,0.00602,?,0.00775,0.0163*,0.0109
Cc1ccc(CCNC(=O)C2CCC(CNc3c(N4CCCC4)c(=O)c3=O)CC2)cc1 (stereo unspecified),.,.,9.9,12.2,.,0.00791,?,0.034,?,0.0192,0.0108
CN1/C(=C/C(=O)C2CCC2)Sc2ccccc21,i,.,-5.3,4.5,-4.56*,0.00555,0.00434,0.0216*,0.00692,0.0139*,0.00924
COC(=O)N=Nc1c(O)n(Cc2ccccc2)c2ccccc12,i,-0.546,.,.,0.373,.,.,.,.,.,.
S=c1[nH]nc(-c2ccc(Cl)cc2)n1/N=C/c1ccco1,i,.,.,.,21.1*,0.00703,0.029*,?,0.0221*,0.0325*,0.0203*
CCCCOC(=O)C1=C(C)NC2=C(C(=O)CCC2)C1c1cc(OC)ccc1OC (stereo unspecified),.,.,-1.6,3.5,7.52*,0.00713,0.00561,0.0292,0.00654,0.0192,0.00915
O=C(O)CCn1c(SCc2cccc3ccccc23)nc2ccccc21,i,-0.934,1.6,28.8*,-8.69*,?,0.00654,0.0224*,0.00663,0.0155*,0.00971
CCS(=O)(=O)NCc1ccc2c(c1)cc(C)n2C,i,.,-1.1,2.3,-3.1*,0.0058,0.00515,0.0299,0.00779,0.0188,0.0111
O=S(=O)(NCc1ccccc1)c1ccc(Br)c2nsnc12,i,0.297,.,.,-0.723,.,.,.,.,.,.
Nc1c(C(=O)O)sc2nc3c(cc12)CCCC3,i,1.05,.,.,-0.925,.,.,.,.,.,.
CC(NC(=O)COC(=O)CC(c1ccccc1)c1ccccc1)c1ccccc1 (stereo unspecified),i,.,6.2,4.3,-4.73*,0.008,0.00374,0.0268,0.00532*,0.0176,?
CN(C)C(=O)CCCCCCCCC(=O)N(C)C,i,.,.,.,0.918,.,.,.,.,.,.

# Screens: PubChem BioAssay, several laboratories
